Our source for the inhibition values is ChEMBL document CHEMBL1961873, “Compounds: GSK PKIS; Assays: Nanosyn kinase panel” (2012).

Molecules are shown by their SMILES.

What is called inhibition is the drop in the measured response relative to a control, in per cent.

Experiment [1] concerns the target Protein kinase C gamma type (Homo sapiens) (UniProt P05129). The conditions noted are these: at 1 µM.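 Note: each value is an averaged percent inhibition of the enzyme.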
The target of experiment [2] is T1, Protein kinase C iota type (Homo sapiens) (UniProt P41743).
T1 sequence (whole entry): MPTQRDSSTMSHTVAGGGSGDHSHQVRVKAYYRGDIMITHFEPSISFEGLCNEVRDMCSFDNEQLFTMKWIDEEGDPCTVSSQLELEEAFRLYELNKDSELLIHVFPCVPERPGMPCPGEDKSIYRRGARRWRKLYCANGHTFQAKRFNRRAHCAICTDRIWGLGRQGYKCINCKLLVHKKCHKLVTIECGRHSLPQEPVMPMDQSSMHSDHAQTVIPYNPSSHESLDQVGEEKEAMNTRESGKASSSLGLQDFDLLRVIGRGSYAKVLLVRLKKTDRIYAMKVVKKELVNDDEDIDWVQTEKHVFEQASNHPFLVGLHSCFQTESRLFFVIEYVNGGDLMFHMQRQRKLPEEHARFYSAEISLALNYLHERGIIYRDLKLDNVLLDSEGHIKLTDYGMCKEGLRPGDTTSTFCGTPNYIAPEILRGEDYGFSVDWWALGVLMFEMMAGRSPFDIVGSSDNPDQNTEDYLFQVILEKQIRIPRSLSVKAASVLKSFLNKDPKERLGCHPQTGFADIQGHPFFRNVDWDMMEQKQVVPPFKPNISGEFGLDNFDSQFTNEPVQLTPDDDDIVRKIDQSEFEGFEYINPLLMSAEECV
The conditions noted are these: at 0.1 µM.

Experiment [3] deals with T1, Protein kinase C iota type (Homo sapiens). The conditions noted are these: at 1 µM.
In experiment [4] the target is Protein kinase C theta type (Homo sapiens) (UniProt Q04759). The following applies: at 0.1 µM.
Protein kinase C theta type (Homo sapiens), sequence (Q04759 whole entry, looked up): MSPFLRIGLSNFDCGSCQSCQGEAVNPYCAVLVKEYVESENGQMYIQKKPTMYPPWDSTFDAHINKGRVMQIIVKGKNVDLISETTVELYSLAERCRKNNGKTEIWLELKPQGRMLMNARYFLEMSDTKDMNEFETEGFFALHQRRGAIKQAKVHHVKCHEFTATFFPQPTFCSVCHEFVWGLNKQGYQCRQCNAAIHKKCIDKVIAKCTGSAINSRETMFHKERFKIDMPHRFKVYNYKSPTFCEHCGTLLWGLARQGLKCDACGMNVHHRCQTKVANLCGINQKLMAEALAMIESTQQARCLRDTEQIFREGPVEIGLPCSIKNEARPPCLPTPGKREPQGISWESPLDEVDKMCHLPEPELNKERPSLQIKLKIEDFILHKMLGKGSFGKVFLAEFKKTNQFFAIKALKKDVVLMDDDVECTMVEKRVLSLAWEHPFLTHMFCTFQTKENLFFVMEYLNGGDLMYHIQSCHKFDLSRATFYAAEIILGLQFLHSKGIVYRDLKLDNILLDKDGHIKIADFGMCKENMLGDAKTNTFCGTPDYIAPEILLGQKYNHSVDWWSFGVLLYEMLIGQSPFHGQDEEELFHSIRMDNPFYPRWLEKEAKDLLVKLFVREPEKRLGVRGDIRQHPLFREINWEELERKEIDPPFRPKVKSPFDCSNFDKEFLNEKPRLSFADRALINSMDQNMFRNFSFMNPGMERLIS
For experiment [5] the target is unchanged. The conditions noted are these: at 1 µM.
The target of experiment [6] is Protein kinase C beta type (Homo sapiens) (UniProt P05771). The conditions noted are these: at 0.1 µM.
Protein kinase C beta type (Homo sapiens), sequence (P05771 2-671 limits assumed): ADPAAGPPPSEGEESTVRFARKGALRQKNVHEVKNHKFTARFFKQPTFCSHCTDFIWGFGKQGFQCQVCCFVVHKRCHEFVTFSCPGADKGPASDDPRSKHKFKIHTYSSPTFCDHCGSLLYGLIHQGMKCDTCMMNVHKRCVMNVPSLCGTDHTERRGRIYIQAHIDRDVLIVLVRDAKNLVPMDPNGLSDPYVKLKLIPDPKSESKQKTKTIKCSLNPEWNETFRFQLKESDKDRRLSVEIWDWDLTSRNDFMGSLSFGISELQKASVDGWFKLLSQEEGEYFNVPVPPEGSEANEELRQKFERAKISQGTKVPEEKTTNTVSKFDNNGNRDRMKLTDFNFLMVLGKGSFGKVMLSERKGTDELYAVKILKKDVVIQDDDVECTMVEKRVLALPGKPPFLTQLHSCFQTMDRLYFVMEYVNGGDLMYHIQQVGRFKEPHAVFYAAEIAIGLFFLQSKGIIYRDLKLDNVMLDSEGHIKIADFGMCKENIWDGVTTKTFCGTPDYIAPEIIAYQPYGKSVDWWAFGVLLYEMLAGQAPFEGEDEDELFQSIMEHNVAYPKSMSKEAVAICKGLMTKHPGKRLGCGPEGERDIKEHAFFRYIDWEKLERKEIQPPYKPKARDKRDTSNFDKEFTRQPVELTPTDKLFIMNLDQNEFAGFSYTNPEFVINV
Experiment [7] has the same target. The conditions noted are these: at 1 µM.
Experiment [8] concerns the target T2, Serine/threonine-protein kinase D1 (Homo sapiens) (UniProt Q15139).
T2 sequence (whole entry): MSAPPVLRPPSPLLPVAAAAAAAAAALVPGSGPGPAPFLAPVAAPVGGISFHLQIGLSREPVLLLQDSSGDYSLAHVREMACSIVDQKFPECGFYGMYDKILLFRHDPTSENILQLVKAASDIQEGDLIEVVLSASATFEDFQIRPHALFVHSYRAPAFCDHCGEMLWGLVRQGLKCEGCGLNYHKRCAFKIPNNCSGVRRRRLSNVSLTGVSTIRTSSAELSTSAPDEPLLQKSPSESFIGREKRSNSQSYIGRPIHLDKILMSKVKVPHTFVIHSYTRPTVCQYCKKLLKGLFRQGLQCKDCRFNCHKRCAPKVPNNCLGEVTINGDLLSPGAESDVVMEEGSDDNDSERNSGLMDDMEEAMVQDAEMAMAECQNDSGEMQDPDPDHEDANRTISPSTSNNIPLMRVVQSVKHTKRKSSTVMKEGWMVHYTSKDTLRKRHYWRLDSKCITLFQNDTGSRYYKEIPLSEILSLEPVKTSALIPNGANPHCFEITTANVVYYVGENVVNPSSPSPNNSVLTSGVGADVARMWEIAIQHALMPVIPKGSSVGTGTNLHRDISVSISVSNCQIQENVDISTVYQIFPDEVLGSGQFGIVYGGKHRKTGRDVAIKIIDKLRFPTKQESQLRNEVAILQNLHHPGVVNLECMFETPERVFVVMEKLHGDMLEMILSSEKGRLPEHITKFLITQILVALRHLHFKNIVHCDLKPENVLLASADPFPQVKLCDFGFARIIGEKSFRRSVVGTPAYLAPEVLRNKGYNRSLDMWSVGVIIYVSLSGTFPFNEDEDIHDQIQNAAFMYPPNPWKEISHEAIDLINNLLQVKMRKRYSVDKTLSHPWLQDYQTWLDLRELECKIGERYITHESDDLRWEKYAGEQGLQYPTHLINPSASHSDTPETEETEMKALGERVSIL
The conditions noted are these: at 0.1 µM.

Experiment [9] addresses T2, Serine/threonine-protein kinase D1 (Homo sapiens). The conditions noted are these: at 1 µM.
The target in experiment [10] is T3, Serine/threonine-protein kinase D2 (Homo sapiens) (UniProt Q9BZL6).
T3 sequence (whole entry): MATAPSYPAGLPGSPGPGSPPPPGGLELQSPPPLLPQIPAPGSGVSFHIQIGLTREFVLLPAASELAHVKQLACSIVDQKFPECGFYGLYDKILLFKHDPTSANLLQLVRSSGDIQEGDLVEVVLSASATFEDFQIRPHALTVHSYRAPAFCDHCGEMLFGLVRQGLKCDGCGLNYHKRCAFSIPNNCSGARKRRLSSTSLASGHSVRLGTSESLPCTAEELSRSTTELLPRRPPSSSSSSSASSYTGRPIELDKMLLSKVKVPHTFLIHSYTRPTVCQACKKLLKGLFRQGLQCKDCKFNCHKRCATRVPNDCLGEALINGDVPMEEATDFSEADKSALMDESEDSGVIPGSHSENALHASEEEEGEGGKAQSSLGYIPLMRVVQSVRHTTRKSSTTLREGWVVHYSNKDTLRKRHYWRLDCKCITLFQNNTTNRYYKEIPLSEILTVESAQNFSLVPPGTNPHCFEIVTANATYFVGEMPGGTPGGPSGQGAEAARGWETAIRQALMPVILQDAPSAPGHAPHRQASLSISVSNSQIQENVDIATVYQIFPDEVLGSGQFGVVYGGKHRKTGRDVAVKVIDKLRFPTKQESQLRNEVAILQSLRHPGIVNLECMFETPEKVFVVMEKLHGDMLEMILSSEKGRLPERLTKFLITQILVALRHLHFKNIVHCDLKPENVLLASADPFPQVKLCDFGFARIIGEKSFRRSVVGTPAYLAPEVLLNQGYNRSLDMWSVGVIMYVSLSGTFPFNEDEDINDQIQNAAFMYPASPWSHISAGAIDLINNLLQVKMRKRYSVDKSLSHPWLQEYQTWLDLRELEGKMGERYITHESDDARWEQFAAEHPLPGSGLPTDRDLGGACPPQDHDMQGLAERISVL
The conditions noted are these: at 0.1 µM.

Experiment [11] addresses T3, Serine/threonine-protein kinase D2 (Homo sapiens). The following applies: at 1 µM.
The target of experiment [12] is T4, Serine/threonine-protein kinase D3 (Homo sapiens) (UniProt O94806).
T4 sequence (whole entry): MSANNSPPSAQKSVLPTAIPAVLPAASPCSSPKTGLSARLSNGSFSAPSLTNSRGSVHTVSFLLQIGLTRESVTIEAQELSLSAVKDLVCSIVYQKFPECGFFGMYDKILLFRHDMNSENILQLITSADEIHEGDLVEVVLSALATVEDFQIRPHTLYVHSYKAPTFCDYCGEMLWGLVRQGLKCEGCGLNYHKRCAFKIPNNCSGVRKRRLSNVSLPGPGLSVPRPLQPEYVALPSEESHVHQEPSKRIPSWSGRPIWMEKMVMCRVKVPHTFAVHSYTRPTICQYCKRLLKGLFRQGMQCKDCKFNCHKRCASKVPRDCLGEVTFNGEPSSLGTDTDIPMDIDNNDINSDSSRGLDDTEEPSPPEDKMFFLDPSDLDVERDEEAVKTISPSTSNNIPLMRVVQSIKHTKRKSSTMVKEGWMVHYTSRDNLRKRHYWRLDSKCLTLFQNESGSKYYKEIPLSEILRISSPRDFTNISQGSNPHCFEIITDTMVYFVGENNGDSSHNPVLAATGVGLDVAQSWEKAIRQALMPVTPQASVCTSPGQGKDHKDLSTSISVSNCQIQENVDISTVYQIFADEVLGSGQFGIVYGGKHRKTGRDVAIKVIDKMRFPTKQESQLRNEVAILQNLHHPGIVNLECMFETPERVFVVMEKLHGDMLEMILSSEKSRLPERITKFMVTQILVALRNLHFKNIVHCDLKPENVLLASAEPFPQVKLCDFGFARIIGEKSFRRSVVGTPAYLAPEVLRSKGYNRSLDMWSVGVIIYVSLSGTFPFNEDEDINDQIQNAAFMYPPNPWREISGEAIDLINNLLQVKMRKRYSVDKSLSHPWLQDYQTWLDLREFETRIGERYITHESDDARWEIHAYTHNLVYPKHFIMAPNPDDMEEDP
The conditions noted are these: at 0.1 µM.

In experiment [13] the target is T4, Serine/threonine-protein kinase D3 (Homo sapiens). The conditions noted are these: at 1 µM.
The target in experiment [14] is T5, cGMP-dependent protein kinase 1 (Homo sapiens) (UniProt Q13976).
T5 sequence (whole entry): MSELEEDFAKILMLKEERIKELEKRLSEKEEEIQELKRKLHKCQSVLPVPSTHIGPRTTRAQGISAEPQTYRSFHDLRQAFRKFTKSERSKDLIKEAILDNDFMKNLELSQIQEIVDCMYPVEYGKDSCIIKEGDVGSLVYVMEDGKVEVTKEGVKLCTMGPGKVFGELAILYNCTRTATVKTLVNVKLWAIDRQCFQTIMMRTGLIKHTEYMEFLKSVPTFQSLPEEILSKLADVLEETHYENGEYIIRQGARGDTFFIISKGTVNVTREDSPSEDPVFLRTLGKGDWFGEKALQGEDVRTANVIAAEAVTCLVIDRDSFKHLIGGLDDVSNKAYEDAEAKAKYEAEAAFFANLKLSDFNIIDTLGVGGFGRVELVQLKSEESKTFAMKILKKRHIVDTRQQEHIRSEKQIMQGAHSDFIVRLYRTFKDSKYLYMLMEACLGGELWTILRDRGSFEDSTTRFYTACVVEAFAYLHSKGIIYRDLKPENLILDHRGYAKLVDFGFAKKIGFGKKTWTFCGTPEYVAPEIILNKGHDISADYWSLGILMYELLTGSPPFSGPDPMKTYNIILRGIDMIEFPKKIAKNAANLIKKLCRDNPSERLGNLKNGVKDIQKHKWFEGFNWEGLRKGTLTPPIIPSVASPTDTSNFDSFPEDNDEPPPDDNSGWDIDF
The conditions noted are these: at 0.1 µM.

The target of experiment [15] is T5, cGMP-dependent protein kinase 1 (Homo sapiens). The following applies: at 1 µM.
Experiment [16] has as its target T6, cGMP-dependent protein kinase 2 (Homo sapiens) (UniProt Q13237).
T6 sequence (whole entry): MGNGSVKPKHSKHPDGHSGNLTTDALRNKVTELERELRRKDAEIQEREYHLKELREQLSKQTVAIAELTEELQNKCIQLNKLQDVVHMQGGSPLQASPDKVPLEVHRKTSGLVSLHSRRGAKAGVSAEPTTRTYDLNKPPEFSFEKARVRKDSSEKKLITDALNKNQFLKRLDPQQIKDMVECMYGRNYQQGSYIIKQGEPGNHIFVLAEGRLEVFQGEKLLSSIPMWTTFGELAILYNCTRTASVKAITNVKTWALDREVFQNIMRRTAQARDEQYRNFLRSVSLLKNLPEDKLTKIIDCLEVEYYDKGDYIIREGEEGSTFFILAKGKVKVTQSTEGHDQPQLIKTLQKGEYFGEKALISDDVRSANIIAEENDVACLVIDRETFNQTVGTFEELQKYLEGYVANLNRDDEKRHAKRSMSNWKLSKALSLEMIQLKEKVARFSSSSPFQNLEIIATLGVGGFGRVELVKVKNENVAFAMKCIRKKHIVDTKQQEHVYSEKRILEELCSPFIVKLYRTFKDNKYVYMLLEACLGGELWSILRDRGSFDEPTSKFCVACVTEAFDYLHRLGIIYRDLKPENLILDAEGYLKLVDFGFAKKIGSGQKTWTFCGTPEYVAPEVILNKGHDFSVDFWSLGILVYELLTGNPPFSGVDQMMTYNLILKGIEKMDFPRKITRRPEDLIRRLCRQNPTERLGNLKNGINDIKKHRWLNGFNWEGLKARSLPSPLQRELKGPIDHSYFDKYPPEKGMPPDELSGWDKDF
The conditions noted are these: at 0.1 µM.

The target of experiment [17] is T6, cGMP-dependent protein kinase 2 (Homo sapiens). The conditions noted are these: at 1 µM.
The target of experiment [18] is T7, cAMP-dependent protein kinase catalytic subunit PRKX (Homo sapiens) (UniProt P51817).
T7 sequence (whole entry): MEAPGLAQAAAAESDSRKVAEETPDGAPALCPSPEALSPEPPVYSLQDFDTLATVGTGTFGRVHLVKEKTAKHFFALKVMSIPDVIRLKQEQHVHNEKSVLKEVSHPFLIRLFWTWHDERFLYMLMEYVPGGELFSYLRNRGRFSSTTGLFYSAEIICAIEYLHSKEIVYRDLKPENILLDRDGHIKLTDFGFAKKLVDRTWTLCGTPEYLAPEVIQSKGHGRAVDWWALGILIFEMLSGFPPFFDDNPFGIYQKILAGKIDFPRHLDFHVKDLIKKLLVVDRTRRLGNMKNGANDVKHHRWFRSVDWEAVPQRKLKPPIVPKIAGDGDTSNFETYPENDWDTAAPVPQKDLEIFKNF
The conditions noted are these: at 0.1 µM.

Experiment [19] concerns the target T7, cAMP-dependent protein kinase catalytic subunit PRKX (Homo sapiens). The following applies: at 1 µM.
Experiment [20] addresses Rho-associated protein kinase 1 (Homo sapiens) (UniProt Q13464). The following applies: at 0.1 µM.

Rho-associated protein kinase 1 (Homo sapiens), sequence (Q13464 2-1354 limits assumed): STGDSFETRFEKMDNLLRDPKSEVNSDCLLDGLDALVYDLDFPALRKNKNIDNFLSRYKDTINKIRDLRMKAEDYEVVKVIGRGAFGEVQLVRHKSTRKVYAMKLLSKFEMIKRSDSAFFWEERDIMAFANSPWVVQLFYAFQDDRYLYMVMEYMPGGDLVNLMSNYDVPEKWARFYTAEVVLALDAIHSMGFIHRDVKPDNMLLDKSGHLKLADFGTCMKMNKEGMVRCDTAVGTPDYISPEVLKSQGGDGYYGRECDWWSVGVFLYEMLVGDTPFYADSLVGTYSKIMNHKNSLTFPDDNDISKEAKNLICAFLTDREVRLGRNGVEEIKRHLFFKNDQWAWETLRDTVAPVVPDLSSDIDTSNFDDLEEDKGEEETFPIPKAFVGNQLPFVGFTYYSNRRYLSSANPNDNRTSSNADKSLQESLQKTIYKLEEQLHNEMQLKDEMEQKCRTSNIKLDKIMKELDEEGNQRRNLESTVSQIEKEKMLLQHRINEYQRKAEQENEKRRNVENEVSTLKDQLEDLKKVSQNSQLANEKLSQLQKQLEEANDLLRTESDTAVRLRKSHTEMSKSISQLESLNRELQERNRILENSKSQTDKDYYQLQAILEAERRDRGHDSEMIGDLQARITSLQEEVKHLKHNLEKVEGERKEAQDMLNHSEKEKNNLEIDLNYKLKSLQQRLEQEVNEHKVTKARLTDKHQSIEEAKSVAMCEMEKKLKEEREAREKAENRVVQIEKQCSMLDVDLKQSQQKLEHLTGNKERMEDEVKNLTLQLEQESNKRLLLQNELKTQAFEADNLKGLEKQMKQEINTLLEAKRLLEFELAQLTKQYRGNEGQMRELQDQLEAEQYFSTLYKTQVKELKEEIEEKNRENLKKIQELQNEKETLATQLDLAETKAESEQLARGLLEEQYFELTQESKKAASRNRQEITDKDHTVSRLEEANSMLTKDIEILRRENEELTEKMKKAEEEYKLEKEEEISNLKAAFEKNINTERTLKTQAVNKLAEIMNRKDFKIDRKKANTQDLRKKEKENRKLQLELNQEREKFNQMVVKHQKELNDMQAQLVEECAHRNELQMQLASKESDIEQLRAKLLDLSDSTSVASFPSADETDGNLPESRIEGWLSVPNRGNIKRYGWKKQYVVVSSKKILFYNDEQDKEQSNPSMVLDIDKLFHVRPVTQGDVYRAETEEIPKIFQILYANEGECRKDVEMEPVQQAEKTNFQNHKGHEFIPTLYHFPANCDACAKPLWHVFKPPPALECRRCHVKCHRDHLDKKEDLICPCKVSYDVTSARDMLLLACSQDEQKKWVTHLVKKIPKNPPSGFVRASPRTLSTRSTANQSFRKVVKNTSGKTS

Turning to `Cc1cc(O)cc(C)c1/C=C/c1cncc(C(N)=O)c1`, the inhibition in experiment [1] amounted to 2.79%; in [2], 0.54%; in experiment [3] it was 1.6%; in [4] it was 1.21%; in experiment [5] it was 0.54%; in experiment [6], 1.28%. Moreover, the inhibition in experiment [7] was 1.05%; in experiment [8], 2.25%; in [9], 3.69%; in experiment [10] it was 2.04%; in experiment [11], 2.16%; in [12], 3.14%. Also, the inhibition in experiment [13] was found to be 2.74%; in experiment [14], 2.79%; in experiment [15] it was 5.83%; in experiment [16], 0.33%; in [17], 3.49%; in experiment [18], 1.71%. Moreover, the inhibition in [19] is 3.29%; in experiment [20], 2.2%.
For `CN(c1ccc(NC(=O)NCCN2CCOCC2)cc1)c1ccnc(Nc2ccc(CS(C)(=O)=O)cc2)n1`, the inhibition in experiment [1] was found to be 4.99%; in experiment [2], 2.77%; in experiment [3], 2.1%; in experiment [4], 2.63%; in experiment [5] it was 3.43%; in experiment [6] it was 0.67%. Also, the inhibition in experiment [7] was -0.33%; in experiment [8], 2.05%; in [9], 1.78%; in experiment [10], 2%; in experiment [11], 1.04%; in experiment [12] it was 1.13%. The inhibition came out at 0.94% in experiment [13]; 2.25% in experiment [14]; 2.49% in experiment [15]; 0.06% in experiment [16]; 0.57% in experiment [17]; 2.36% in experiment [18]. Further, the inhibition came to 4.38% in experiment [19] and 1.51% in experiment [20].
